Laboratory results: PubChem BioAssay AID602438 (Sanford-Burnham Center for Chemical Genomics, 2012)
The campaign covered roughly 360,000 compounds. About 3,100 (0.86%) were called active. Only a selection was taken, and actives are over-represented in it overall. A number with no mark means an inactive call.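 The calls were made as follows: active = inhibition or corrected inhibition above about 18%, plus a signal ratio from 0.5 to 1.5 (limit read from the data, passing the limit was not always enough); inactive = the rest.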

target: Neuropilin-1 (Homo sapiens) (UniProt O14786); assay: modulators of CendR peptide binding to NRP-1, primary screen, biochemical, fluorescence polarization, uHTS (AID 602438); conditions: FAM-RPARPAR peptide binding to NRP-1, fluorescence polarization; at 25 µM; hits give high values
Sequence (O14786 whole entry, looked up): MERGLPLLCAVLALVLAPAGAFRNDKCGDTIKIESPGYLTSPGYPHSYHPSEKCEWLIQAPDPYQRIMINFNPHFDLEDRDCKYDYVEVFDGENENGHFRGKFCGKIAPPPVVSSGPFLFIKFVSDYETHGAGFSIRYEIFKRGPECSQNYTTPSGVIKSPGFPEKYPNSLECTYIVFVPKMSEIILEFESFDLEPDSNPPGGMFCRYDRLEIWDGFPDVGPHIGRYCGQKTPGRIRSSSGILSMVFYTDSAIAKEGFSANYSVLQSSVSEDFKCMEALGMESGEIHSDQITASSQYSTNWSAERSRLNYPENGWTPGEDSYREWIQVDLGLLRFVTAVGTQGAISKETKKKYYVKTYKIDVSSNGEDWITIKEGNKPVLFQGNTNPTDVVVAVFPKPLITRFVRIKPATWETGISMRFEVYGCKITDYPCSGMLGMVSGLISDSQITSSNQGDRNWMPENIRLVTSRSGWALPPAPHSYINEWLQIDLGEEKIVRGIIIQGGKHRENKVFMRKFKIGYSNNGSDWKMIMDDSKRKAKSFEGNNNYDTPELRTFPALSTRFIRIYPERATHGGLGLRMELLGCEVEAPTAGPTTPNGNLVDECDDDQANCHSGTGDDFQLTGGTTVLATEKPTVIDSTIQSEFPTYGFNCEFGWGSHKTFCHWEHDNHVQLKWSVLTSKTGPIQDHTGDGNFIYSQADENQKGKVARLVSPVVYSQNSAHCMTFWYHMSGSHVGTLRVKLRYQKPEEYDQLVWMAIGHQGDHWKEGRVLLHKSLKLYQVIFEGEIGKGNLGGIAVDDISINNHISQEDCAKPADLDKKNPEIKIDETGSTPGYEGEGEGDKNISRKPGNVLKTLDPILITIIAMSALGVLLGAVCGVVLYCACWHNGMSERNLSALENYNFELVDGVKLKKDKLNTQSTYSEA

Row | SMILES | inhibition
1 | CN(CCCNC(=O)CN1C(=O)CC(C)(C)S(=O)(=O)c2ccccc21)C1CCCCC1 | 12.4%
2 | CC(C)OC(=O)c1cc(NC(=O)C2C3CCC(O3)C2C(=O)O)cc(C(=O)OC(C)C)c1 (stereo unspecified) | -0.2%
3 | COc1cccc(CNC(=O)[C@@H]2CCCN2C(=O)[C@@H]2CCCN2C(=O)c2ccccc2)c1 | -6.2%
4 | COC(=O)c1c(NC(=O)COC(=O)[C@@H](NS(=O)(=O)c2ccccc2)C(C)C)sc2c1CCC2 | -8.2%
5 | Cc1cc(C(=O)COc2ccccc2[N+](=O)[O-])c(C)n1-c1cccc(S(=O)(=O)N2CCOCC2)c1 | -14.8%
6 | O=c1cc(Cl)c2ccccc2n1-c1ccccc1 | 0%
7 | Cc1ccccc1C(=O)N1CCC(C(=O)Oc2ccc(C#N)cc2)CC1 | -0.1%
8 | Cc1nn2cc(-c3ccc(Cl)cc3)cnc2c1Br | 4%
9 | Cc1cccc(NC(=O)CN2CCCN(S(=O)(=O)c3ccc(Br)s3)CC2)c1 | 1.1%
10 | O=C(OCc1ccc([N+](=O)[O-])cc1)c1ccccn1 | 28.2% (active)
11 | CCC(C)(C)NC(=O)c1cc([N+](=O)[O-])ccc1N1CCCCC1 | 8.9%
12 | Cc1ccc(Cl)cc1N1CCN(C(=O)c2cccc3c(=O)c(C)c(-c4ccccc4)oc23)CC1 | 31% (active)
13 | O=C(c1ccc(N2CCOCC2)c([N+](=O)[O-])c1)N1CCN(S(=O)(=O)c2cccs2)CC1 | -14%
14 | C=CCOc1cccc(CNn2cn[nH]c2=S)c1 | -0.4%
15 | CCc1cc2c(=O)c(-c3ccon3)c(N)oc2cc1OC | 36.1% (active)
16 | Cc1cc(Nc2ccc(C)c(C)c2)n2ncnc2n1 | 4.8%
17 | O=C(O)CCCN1C(=O)C2C3c4ccccc4C(c4ccccc43)[C@@H]2C1=O (stereo partly specified) | -2%
18 | CC1C(C)N(C(=O)CCl)c2ccccc2N1C(=O)CCl (stereo unspecified) | 27.7% (active)
19 | COc1ccc(CCN=C2SCC(=O)N2Cc2ccccc2)cc1OC | 32.3% (active)
20 | COc1ccc(C2=Nn3c(nnc3-c3ccccc3OC)SC2)cc1OC1CCCC1 | 2.4%
21 | CCC(NC(=O)c1cc(COc2ccc(F)c(F)c2)on1)c1ccncc1 (stereo unspecified) | 1.4%
22 | Cc1ccc(-n2c(SCC(=O)NCc3ccc4c(c3)OCO4)nnc2-c2cccnc2)c(C)c1 | 8.7%
23 | CCc1cc2c(=O)c(-c3nc4ccccc4n3C)c(CCCC(=O)O)oc2cc1OC(=O)C(C)(C)C | 3.6%
24 | CCOc1ccc(CCNC(=O)C2=C(C)C(=O)OC23CCC(C)CC3)cc1OCC (stereo unspecified) | -1.3%
25 | CC(C)(C)NC(=O)C(=O)NCc1ccncc1 | -1.7%
26 | O=C(CNC(=O)c1n[nH]c2ccccc12)Nc1cc(Cl)ccc1Cl | 3.5%
